SW480 rereplic: DNA re-replication induction in SW480 cells. Potency, µM (highest dose often 46.1 µM), actives largely listed as activators. AID 624297. SW480 DNA re-replication, Hoechst DNA content imaging, 48 h. hit rate 1.8% among 340,000; also: nearly all actives have a fitted effect of over 55% in size
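Compounds, transferred as 23 nL by pin tool, were incubated with cells for 48 hr; DNA content per nucleus was then quantified by Hoechst staining and fluorescence plate imaging.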
PINK1 expr mod: PINK1 expression modulation; PINK1 immunofluorescence, high-content cytometry, 24 h; Potency, µM (titrated, usually from 76.6 µM), actives largely listed as activators; hit rate 0.2% among 410,000; AID 624263; active = well fitted activation curve with a large enough effect; inconclusive = small, poorly fitted or top-dose-only effect; cell line not stated here; also: nearly all actives have a fitted effect of over 65% in size
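Fluorescence from anti-PINK1 antibody, together with nuclear and cell stains, was scanned on a laser-scanning cytometer. Before staining, stable-line cells were incubated 24 hours with compounds at 5 concentrations; primary antibody 12 h at 10 degrees C.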
KB-3-1 tox: KB-3-1 parental cell cytotoxicity; hit rate 1.4% among 400,000; AID 1347075; KB-3-1 viability, CellTiter-Glo ATP luminescence, 72 h; Potency, µM (titrated, usually from 46.1 µM), usual class: cytotoxic; also: nearly all actives have a fitted effect of over 60% in size
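Using CellTiter-Glo luminescence, growth of non-resistant KB-3-1 adenocarcinoma cells is assessed 72 h after pin-tool compound addition at 37 °C. Normalized responses across the concentration series yield fitted curves.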
MCF10A rereplic: DNA re-replication induction in MCF 10a cells; hit rate 2.9% among 350,000; Potency, µM (titrated, usually from 46.1 µM), most hits filed as activators; MCF 10A DNA re-replication, Hoechst nuclear intensity, 48 h; AID 624296; also: nearly all actives have a fitted effect of over 50% in size
KB-V1 cytotox: KB-V1 MDR subline cytotoxicity; Potency, µM (highest dose often 46.1 µM), hits mostly cytotoxic; KB-V1 MDR cells viability, CellTiter-Glo, 72 h; hit rate 3.4% among 400,000; also: nearly all actives have a fitted effect of over 60% in size
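KB-V1, DMEM (no phenol red) + 10% FBS; cpd pin-transferred, titration series; 72 h, 37 degrees C; CellTiter-Glo, luminescence. Data normalized, curve-fit.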
Of the large screens only hits and unclear results are named; the others gave an inactive call. The list is not random: actives were taken first. Their share in the collection is about 6.7%. Unless noted, calls follow the shape of the dose curve; as a rule, active = well fitted curve in the direction sought with a large enough effect; inconclusive = small, poorly fitted or top-dose-only effect, or another doubt; inactive = no such curve, though single readings can be large; an effect the other way counts as inactive or inconclusive.

CCCc1c(-c2cccc(Br)c2)ncn1Cc1cccc(-c2ccccc2)c1	KB-3-1 tox inconclusive, KB-V1 cytotox 16µM (no result: SW480 rereplic, PINK1 expr mod, MCF10A rereplic)
CCOc1ccc(-c2noc(CCCC(=O)NC3CCCC3)n2)cc1OC	KB-V1 cytotox 8.2µM
CCc1nc2ccc(C(=O)NC3CCN(Cc4ccccc4)CC3)cn2c1N(CC)Cc1cccc(Br)c1	KB-3-1 tox inconclusive, KB-V1 cytotox 8.2µM (no result: SW480 rereplic, MCF10A rereplic)
COc1ccc([C@@H]2C[C@H]3CN(c4ccccc4)C(=O)[C@]34CCCN24)c(OC)c1OC	none
CCOC(=O)N(C)c1c(CC)nc2c(OCc3ccc(F)cc3)cccn12	KB-V1 cytotox inconclusive (no result: SW480 rereplic, MCF10A rereplic)
CC(=O)C1CCN(c2ncc(-c3ccc4c(c3)OCCCO4)s2)CC1	none (no result: SW480 rereplic, PINK1 expr mod, MCF10A rereplic)
COc1cccc(-c2noc(CCCC(=O)NC3CCCC3)n2)c1	SW480 rereplic 21µM
CCN(CCCNC(=O)c1cc2c(=O)n(C)c3ccccc3c2s1)Cc1ccccc1	none (no result: SW480 rereplic, KB-3-1 tox, MCF10A rereplic, KB-V1 cytotox)
O=C(COC(=O)/C=C/c1ccccc1)Nc1nnc(-c2ccccc2)o1	MCF10A rereplic inconclusive
CCCCn1c(=N)n(CCOc2ccc(C)cc2)c2ccccc21	SW480 rereplic 18µM, KB-3-1 tox inconclusive, MCF10A rereplic inconclusive, KB-V1 cytotox inconclusive
O=C(NCCc1ccc(F)cc1)C(=O)NCC1CCCN1S(=O)(=O)c1ccccc1 (configuration not stated)	SW480 rereplic inconclusive, KB-3-1 tox 18.4µM, MCF10A rereplic inconclusive, KB-V1 cytotox 5.8µM
CCC(COC)NC(=O)c1cnn(-c2ncc3c(n2)-c2ccccc2CC3)c1C (configuration not stated)	none (no result: SW480 rereplic, KB-3-1 tox, MCF10A rereplic, KB-V1 cytotox)
Cc1cccc(C(C)C)c1NC(=O)C(C)OC(=O)Cn1cnc2c1c(=O)n(C)c(=O)n2C (configuration not stated)	none
CC(C)(C)C(=O)N1CCN(c2ncnc3scc(-c4ccccc4)c23)CC1	KB-3-1 tox inconclusive, KB-V1 cytotox 15µM
CN(CCOc1ccccc1)C(=O)c1cc(S(=O)(=O)N2CCOCC2)c(Cl)cc1Cl	KB-V1 cytotox inconclusive (no result: SW480 rereplic, MCF10A rereplic)
Cc1cc(N2CCN(Cc3cn(C)nc3-c3cccc(Cl)c3)CC2)cc(C)n1	SW480 rereplic 23µM, KB-3-1 tox 9.2µM, MCF10A rereplic inconclusive, KB-V1 cytotox inconclusive
Cc1ccc(CN2CCN(/N=C/c3sccc3C)CC2)c(C)c1	PINK1 expr mod inconclusive, KB-V1 cytotox 14.6µM
CCc1sc(-c2cc3cccc(OC)c3oc2=O)nc1-c1cc(C)ccc1C	KB-V1 cytotox inconclusive (no result: SW480 rereplic, MCF10A rereplic)
Cc1ccc2nc(-c3ccc(NS(=O)(=O)c4ccc(F)cc4)cc3)sc2c1	SW480 rereplic inconclusive, MCF10A rereplic 15µM
COc1cc(OC)cc(C(=O)Nc2nnc(NC(=S)Nc3ccccc3)s2)c1	MCF10A rereplic 10µM
O=C(Cc1ccc2ccccc2c1)NC(Cc1ccccc1)C(=O)O (configuration not stated)	MCF10A rereplic inconclusive
CCn1c(=O)cc(OCC(=O)NCc2ccc(C)o2)c2ccccc21	MCF10A rereplic inconclusive, KB-V1 cytotox 18.4µM
CCN=C1S/C(=C\c2ccc(N3CCOCC3)cc2C)C(=O)N1CC	SW480 rereplic inconclusive, KB-3-1 tox 6.51µM, MCF10A rereplic inconclusive, KB-V1 cytotox inconclusive
COc1cc(-c2nc(-c3ccccc3)c(-c3cccs3)[nH]2)cc(OC)c1O	KB-3-1 tox inconclusive, MCF10A rereplic inconclusive, KB-V1 cytotox 21µM
CCCCc1ccc(-c2csc(/C(C#N)=C\c3ccco3)n2)cc1	SW480 rereplic inconclusive, MCF10A rereplic 18.4µM
CCOc1c(Cl)cc(CNCc2ccccn2)cc1OC	none
CCCCCCCC[n+]1cccc2c3ccccc3ccc21	SW480 rereplic inconclusive, PINK1 expr mod 25µM, KB-3-1 tox inconclusive, MCF10A rereplic inconclusive
Cc1ccc(S(=O)(=O)N(CC(=O)NCCC2=CCCCC2)Cc2ccccc2)cc1	SW480 rereplic inconclusive, KB-3-1 tox inconclusive, MCF10A rereplic inconclusive, KB-V1 cytotox 18µM
O=C(CN1CCC(C(=O)c2ccc3c(c2)OCCO3)CC1)Nc1ccccc1F	SW480 rereplic inconclusive
CSCCC(N)C(=O)O (configuration not stated)	none (no result: PINK1 expr mod, KB-3-1 tox, KB-V1 cytotox)
COc1ccc(/C=C/C(=O)Nc2ccc3c(c2)CCC3)cc1OC	KB-V1 cytotox 21µM
CCN1CCN(c2c(S(=O)(=O)c3ccc(OC)cc3)cnc3cc(OC)c(OC)cc23)CC1	KB-3-1 tox inconclusive, KB-V1 cytotox inconclusive (no result: SW480 rereplic, MCF10A rereplic)
CCN(c1ccccc1)c1nc2nonc2nc1NCCO	none
Cc1ccc(CNC(=O)c2ccc3c(=O)n(CC4CCCO4)c(=S)[nH]c3c2)cc1 (configuration not stated)	MCF10A rereplic inconclusive, KB-V1 cytotox 16.4µM
Cc1c(-c2ccc(Cl)cc2)oc(=O)c2c(N)n(-c3ccccc3)nc12	KB-3-1 tox inconclusive, MCF10A rereplic inconclusive, KB-V1 cytotox 20.6µM
CC(C)C(=O)N1CCN(c2ccc([N+](=O)[O-])cc2Cl)CC1	KB-V1 cytotox 21µM
Cc1ccc(Cl)c2sc(NC(=O)CS(=O)(=O)c3ccc(Cl)cc3)nc12	none (no result: SW480 rereplic, MCF10A rereplic)
CN1C(=CC=C2C=C(I)C(=O)C(I)=C2)C(C)(C)c2ccccc21	KB-3-1 tox inconclusive
Cc1ccccc1OCC(=O)Nc1nc(-c2ccncc2)cs1	KB-V1 cytotox 14.6µM
C=C1NN(CC2CC2)C(=O)N1c1ccc(OCc2ccccc2)cc1	none (no result: SW480 rereplic, MCF10A rereplic)
O=C(c1cccc(F)c1)N1CCC2(CC1)CCN(c1ncccn1)CC2	none (no result: SW480 rereplic, KB-3-1 tox, MCF10A rereplic, KB-V1 cytotox)
O=C(Nc1ccc(F)cc1)Nc1nnc(Cc2ccccc2F)s1	KB-V1 cytotox 18.4µM
O=C(Nc1ccc(Cl)cc1)Nc1ccccc1NS(=O)(=O)c1cccs1	PINK1 expr mod inconclusive, MCF10A rereplic 18.4µM
CCCOc1ccc(N2C(=O)CC(N3CCN(c4nc5ccccc5s4)CC3)C2=O)cc1 (configuration not stated)	none
Cc1cc(C)c(NC(=O)CSc2nnc(Cc3cccn3C)n2-c2ccc(F)cc2)c(C)c1	KB-V1 cytotox 23.1µM
COCCn1c(C)cc(/C=C2/SC(=O)N(CC(=O)N3CCCC3)C2=O)c1C	KB-V1 cytotox inconclusive
COc1ccccc1CNC(=O)C(NS(=O)(=O)c1ccc2c(c1)CCN2C(C)=O)C(C)C (configuration not stated)	none (no result: SW480 rereplic, MCF10A rereplic)
COc1ccc(-n2ncc3c(NCc4ccco4)ncnc32)cc1	KB-V1 cytotox 20.6µM
Cc1ccc(C)c(NC(=O)C(Sc2nc3ccc(C)cc3[nH]2)c2ccccc2)c1 (configuration not stated)	SW480 rereplic inconclusive, PINK1 expr mod inconclusive, MCF10A rereplic 20.6µM
Cc1cc(C)n(CC(O)Cn2ccc3ccccc32)n1 (configuration not stated)	PINK1 expr mod inconclusive
FC(F)(F)C(F)(F)C(F)(F)c1nc2ccccc2[nH]1	none (no result: SW480 rereplic, MCF10A rereplic)
CCCCNC(=S)N(C)/N=C/c1ccc(OCC(=O)Nc2c(C)cc(C)cc2C)c(OC)c1	SW480 rereplic 16µM, MCF10A rereplic 18µM
O=C(OCC(=O)N1CCc2ccccc21)c1ccccc1	none
Cc1ccc(-n2c(SCc3ccccc3F)nc3[nH]ncc3c2=O)cc1Cl	none (no result: SW480 rereplic, MCF10A rereplic)
CC1CN(S(=O)(=O)c2cccc(C(=O)Nc3ccccc3N3CCCC3)c2)CC(C)O1 (configuration not stated)	KB-3-1 tox inconclusive, KB-V1 cytotox inconclusive

Assay outcomes from PubChem.
